According to PubChem BioAssay AID1159580 (chemical genetic matrix, 2015):
Where “and” joins values, the source holds several entries; their conditions need not be identical. Equal entries are not always repeated. About 2,000 (36%) of roughly 5,500 compounds were called active. Roughly 18% stayed inconclusive and do not appear here. Cut-off read from the data, not from the text of the source: active = normalized growth mostly below about 0.91 (no sharp cut-off); inconclusive = no clear call, values can overlap the other calls; inactive = mostly above about 0.92. The list shows a part of the results.

Assay: chemical genetic growth profiling, strain panel (AID 1159580);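 note: tested at 20 µM; growth read once vehicle control cultures reached saturation at 30 °C; 1 = growth at the plate median or of vehicle wells; lower values mean less growth of the strain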
Conditions: growth OD

Measured: normalized growth

O=C(CCc1ccc(O)cc1)c1c(O)cc(O)cc1O
inactive: S. cerevisiae deletion strains, locus YJR075W, strain HOC1, active compounds read low 1.01 | S. cerevisiae deletion strains, locus YKL009W, strain mrt4, active compounds read low 1.03 | S. cerevisiae deletion strains, locus YKL068W, active compounds read low 1 | S. cerevisiae deletion strains, locus YKL085W, strain MDH1 (second series), active compounds read low 1.02 | S. cerevisiae deletion strains, locus YKL085W, strain MDH1, active compounds read low 1.02 | S. cerevisiae deletion strains, locus YKL160W, strain elf1, active compounds read low 0.978 | S. cerevisiae deletion strains, locus YKL190W, strain CNB1, active compounds read low 1.01 | S. cerevisiae deletion strains, locus YKR001C, strain vps1, active compounds read low 1.02 | S. cerevisiae deletion strains, locus YKR026C, strain gcn3, active compounds read low 1.01 | S. cerevisiae deletion strains, locus YKR091W, strain srl3, active compounds read low 1.01 | S. cerevisiae deletion strains, locus YLL001W, strain dnm1, active compounds read low 0.985 | S. cerevisiae deletion strains, locus YLL026W, active compounds read low 1.01 | S. cerevisiae deletion strains, locus YLL041C, strain sdh2, active compounds read low 1.02 | S. cerevisiae deletion strains, locus YLR027C, strain aat2, active compounds read low 1.01 | S. cerevisiae deletion strains, locus YLR039C, strain RIC1, active compounds read low 1.04 | S. cerevisiae deletion strains, locus YLR058C, strain SHM2, active compounds read low 1.01 | S. cerevisiae deletion strains, locus YLR102C, strain apc9, active compounds read low 1 | S. cerevisiae deletion strains, locus YLR113W, strain HOG1, active compounds read low 0.966 | S. cerevisiae deletion strains, locus YLR221C, strain rsa3, active compounds read low 1 | S. cerevisiae deletion strains, locus YLR258W, strain gsy2, active compounds read low 1.03 | S. cerevisiae deletion strains, locus YLR262C, strain YPT6 (second series), active compounds read low 1.02 | S. cerevisiae deletion strains, locus YLR262C, strain YPT6, active compounds read low 1.02 | S. cerevisiae deletion strains, locus YLR268W, strain sec22, active compounds read low 0.997 | S. cerevisiae deletion strains, locus YLR320W, strain mms22, active compounds read low 1.02 | S. cerevisiae deletion strains, locus YLR330W, strain CHS5, active compounds read low 1.01 | S. cerevisiae deletion strains, locus YLR342W, strain FKS1 (second series), active compounds read low 1.02 | S. cerevisiae deletion strains, locus YLR342W, strain FKS1, active compounds read low 1.01 | S. cerevisiae deletion strains, locus YLR357W, strain rsc2, active compounds read low 0.955 | S. cerevisiae deletion strains, locus YLR370C, strain arc18, active compounds read low 1.01 | S. cerevisiae deletion strains, locus YLR371W, strain rom2, active compounds read low 1 | S. cerevisiae deletion strains, locus YLR384C, strain iki3, active compounds read low 1.02 | S. cerevisiae deletion strains, locus YLR418C, strain cdc73, active compounds read low 0.991 | S. cerevisiae deletion strains, locus YML016C, strain PPZ1, active compounds read low 1.01 | S. cerevisiae deletion strains, locus YML032C, strain rad52, active compounds read low 1.07 | S. cerevisiae deletion strains, locus YML120C, strain ndi1, active compounds read low 1.01 | S. cerevisiae deletion strains, locus YML124C, strain tub3, active compounds read low 1.01 | S. cerevisiae deletion strains, locus YMR058W, strain fet3, active compounds read low 0.968 | S. cerevisiae deletion strains, locus YMR078C, strain ctf18, active compounds read low 1.02 | S. cerevisiae deletion strains, locus YMR125W, strain sto1, active compounds read low 1 | S. cerevisiae deletion strains, locus YMR129W, active compounds read low 1.02 | S. cerevisiae deletion strains, locus YMR205C, strain PFK2, active compounds read low 1.01 | S. cerevisiae deletion strains, locus YMR223W, strain ubp8, active compounds read low 1.04 | S. cerevisiae deletion strains, locus YMR231W, strain pep5, active compounds read low 0.988 | S. cerevisiae deletion strains, locus YMR263W, strain SAP30, active compounds read low 0.991 | S. cerevisiae deletion strains, locus YMR307W, strain GAS1, active compounds read low 0.986 and 1.01 | S. cerevisiae deletion strains, locus YNL067W, strain RPL9B, active compounds read low 0.994 | S. cerevisiae deletion strains, locus YNL071W, strain lat1, active compounds read low 1.03 | S. cerevisiae deletion strains, locus YNL128W, strain TEP1, active compounds read low 0.995 | S. cerevisiae deletion strains, locus YNL153C, strain GIM3, active compounds read low 0.991 and 0.975 | S. cerevisiae deletion strains, locus YNL175C, strain NOP13, active compounds read low 1 | S. cerevisiae deletion strains, locus YNL183C, strain NPR1, active compounds read low 0.947 | S. cerevisiae deletion strains, locus YNL197C, strain WHI3, active compounds read low 1 | S. cerevisiae deletion strains, locus YNL209W, strain ssb2, active compounds read low 1 | S. cerevisiae deletion strains, locus YNL224C, strain SQS1, active compounds read low 0.997 | S. cerevisiae deletion strains, locus YNL233W, strain BNI4, active compounds read low 0.985 | S. cerevisiae deletion strains, locus YNL248C, strain rpa49, active compounds read low 1.03 | S. cerevisiae deletion strains, locus YNL250W, strain rad50, active compounds read low 1.03 | S. cerevisiae deletion strains, locus YNL271C, strain bni1, active compounds read low 1.01 | S. cerevisiae deletion strains, locus YNL298W, strain CLA4, active compounds read low 1.03 | S. cerevisiae deletion strains, locus YNL307C, strain MCK1, active compounds read low 1.03 | S. cerevisiae deletion strains, locus YNL322C, strain KRE1 (second series), active compounds read low 0.978 | S. cerevisiae deletion strains, locus YNL322C, strain KRE1, active compounds read low 1 and 0.999 | S. cerevisiae deletion strains, locus YNR049C, strain mso1, active compounds read low 1.01 | S. cerevisiae deletion strains, locus YNR052C, strain pop2, active compounds read low 1.02 | S. cerevisiae deletion strains, locus YOL006C, strain TOP1, active compounds read low 1.02 | S. cerevisiae deletion strains, locus YOL012C, strain htz1 0.845 | S. cerevisiae deletion strains, locus YOL147C, strain pex11, active compounds read low 1.01 | S. cerevisiae deletion strains, locus YOR001W, strain rrp6, active compounds read low 1.03 | S. cerevisiae deletion strains, locus YOR061W, strain CKA2, active compounds read low 0.998 | S. cerevisiae deletion strains, locus YOR069W, strain VPS5, active compounds read low 0.995 | S. cerevisiae deletion strains, locus YOR070C, strain gyp1, active compounds read low 1.02 | S. cerevisiae deletion strains, locus YOR080W, strain dia2, active compounds read low 1.01 | S. cerevisiae deletion strains, locus YOR083W, strain WHI5 (second series), active compounds read low 1.01 | S. cerevisiae deletion strains, locus YOR083W, strain WHI5, active compounds read low 0.982 | S. cerevisiae deletion strains, locus YOR106W, strain vam3, active compounds read low 1.02 | S. cerevisiae deletion strains, locus YOR136W, strain idh2, active compounds read low 1.02 | S. cerevisiae deletion strains, locus YOR144C, strain elg1, active compounds read low 1 | S. cerevisiae deletion strains, locus YOR184W, strain ser1, active compounds read low 1.07 | S. cerevisiae deletion strains, locus YOR231W, strain MKK1, active compounds read low 0.983 | S. cerevisiae deletion strains, locus YOR265W, strain rbl2, active compounds read low 1 | S. cerevisiae deletion strains, locus YOR270C, strain vph1, active compounds read low 1.06 | S. cerevisiae deletion strains, locus YOR290C, strain snf2, active compounds read low 0.982 | S. cerevisiae deletion strains, locus YOR316C, strain cot1, active compounds read low 0.996 | S. cerevisiae deletion strains, locus YPL051W, strain arl3, active compounds read low 0.983 | S. cerevisiae deletion strains, locus YPL055C, strain LGE1, active compounds read low 0.992 and 1.01 | S. cerevisiae deletion strains, locus YPL078C, strain atp4, active compounds read low 1 | S. cerevisiae deletion strains, locus YPL106C, strain sse1, active compounds read low 0.976 | S. cerevisiae deletion strains, locus YPL240C, strain hsp82, active compounds read low 1.01 | S. cerevisiae deletion strains, locus YPL241C, strain CIN2, active compounds read low 1 | S. cerevisiae deletion strains, locus YPL256C, strain CLN2, active compounds read low 0.961 | S. cerevisiae deletion strains, locus YPR119W, strain clb2, active compounds read low 1.01 | S. cerevisiae deletion strains, locus YPR141C, strain kar3, active compounds read low 1.02 | S. cerevisiae deletion strains, locus YPR163C, strain tif3, active compounds read low 1.02 | S. cerevisiae deletion strains, locus YPR167C, strain met16, active compounds read low 1.01 | S. cerevisiae deletion strains, strain wtn01, active compounds read low 0.978 | S. cerevisiae strains, strain wild type, active compounds read low 0.998
